FBPA Giardia inh: qHTS Assay for Inhibitors of Fructose-1,6-bisphosphate Aldolase from Giardia Lamblia; A8B2U2; purified Giardia FBPA; Potency, µM (top dose mostly 59.6 µM), for the others: top-dose activity, negative = inhibition, usual class: inhibitors; hit rate 0.71% among 290,000; further: potency means the concentration at half of the fitted maximal effect; on the % scale 0 is the no-effect control and ±100 the full control effect; nearly all actives have a fitted effect of over 55% in size
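40 nM FBPA preincubated 10 min at RT with compound (up to 57.5 uM final), then substrate plus GAPDH/TPI/NAD/arsenate coupling and diaphorase/resazurin added. Fluorescence read after 20 min at RT, 525/598 nm.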
LmPK inh: qHTS Assay for Inhibitors of Leishmania Mexicana Pyruvate Kinase (LmPK); AID 1721, 2009; purified LmPK, Kinase-Glo ATP luminescence, 1 h; Q27686; hit rate 0.37% among 290,000; Potency, µM (series often up to 57.5 µM), for inactives: top-dose activity change, negative = inhibition, most hits filed as inhibitors; further: potency means the concentration at half of the fitted maximal effect; on the % scale 0 is the no-effect control and ±100 the full control effect
Target sequence (Q27686 whole entry, looked up): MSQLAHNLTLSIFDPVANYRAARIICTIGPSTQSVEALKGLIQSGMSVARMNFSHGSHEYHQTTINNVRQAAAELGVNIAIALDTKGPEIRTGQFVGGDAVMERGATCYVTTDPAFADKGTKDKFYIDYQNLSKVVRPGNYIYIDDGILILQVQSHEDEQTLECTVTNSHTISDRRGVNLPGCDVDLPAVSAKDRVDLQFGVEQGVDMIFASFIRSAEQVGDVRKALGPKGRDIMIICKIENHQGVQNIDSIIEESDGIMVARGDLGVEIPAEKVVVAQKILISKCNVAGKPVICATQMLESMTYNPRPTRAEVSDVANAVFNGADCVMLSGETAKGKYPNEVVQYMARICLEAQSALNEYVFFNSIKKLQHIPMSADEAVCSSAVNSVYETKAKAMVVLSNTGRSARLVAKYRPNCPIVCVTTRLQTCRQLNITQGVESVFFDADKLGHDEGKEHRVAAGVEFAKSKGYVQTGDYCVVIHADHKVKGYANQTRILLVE
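Purified LmPK (0.1 nM) with 0.5 mM PEP and 0.1 mM ADP in imidazole buffer pH 7.2 with MgCl2/KCl, 1 h at room temperature. ATP formed was read by luciferase luminescence and normalized to no-enzyme and uninhibited controls.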
Cycloheximide cs: Cycloheximide Counterscreen for Small Molecule Inhibitors of Shiga Toxin; cell reporter, cycloheximide protein synthesis inhibition counterscreen; max response, %; hit rate 12% among 300,000; AID 2314, 2010; in the data active means max response mostly above about 13%, no sharp cut-off; inactive means mostly below about 14%; further: read at 38.3 µM for the half of the compounds with a filed dose; 0% is about no effect
Shiga toxin inh: A qHTS for Small Molecule Inhibitors of Shiga Toxin. Vero cells, Shiga toxin protein synthesis inhibition reporter. inhibition, % at 38.7 µM. hit rate 9.2% among 290,000. AID 2315, 2010; in the data active means inhibition mostly above about 28%, no sharp cut-off; inactive means mostly below about 43%; further: 0% is about no effect
Sm TGR inh: qHTS Assay for the Inhibitors of Schistosoma Mansoni Peroxiredoxins | purified TGR, DTNB reduction, TNB absorbance 405 nm | Potency, µM (series often up to 114 µM), inactives show top-dose activity change, negative = inhibition, hits mostly inhibitors | hit rate 3% among 360,000 | Schistosoma mansoni thioredoxin glutathione reductase (TGR), Q962Y6; further: potency means the concentration at half of the fitted maximal effect; on the % scale 0 is the no-effect control and ±100 the full control effect; nearly all actives have a fitted effect of over 60% in size
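TGR 20 nM + NADPH 100 uM (dispensed conc.), cpd preinc 15 min RT; start with NADPH (500 uM addition) then DTNB (15 mM addition). Kinetic TNB absorbance, 405 nm filter. Four-parameter Hill fit across titration.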
TbPYK inhibitor: qHTS of Trypanosoma Brucei Inhibitors. pyruvate kinase (Trypanosoma brucei), Q57TT1. TbPYK enzyme, Kinase-Glo Plus ATP luminescence, 45 min. Potency, µM (series often up to 76.8 µM), for inactives: at the top dose activity, negative = inhibition, actives largely listed as inhibitors. hit rate 0.12% among 410,000; further: potency means the concentration at half of the fitted maximal effect; on the % scale 0 is the no-effect control and ±100 the full control effect; nearly all actives have a fitted effect of over 50% in size
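T. brucei PYK with substrate was exposed to pin-transferred compounds across a concentration series, then started with 130 uM ADP (final). After 45 min at room temperature, Kinase-Glo Plus luminescence was read, normalized and curve-fitted.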
Numbers without * were called inactive. This excerpt belongs to a sample that is enriched for hits. Unless noted, the call rests on the fitted dose curve; in most records, active means well fitted curve in the direction sought with a large enough effect; inconclusive means small, poorly fitted or top-dose-only effect, or another doubt; inactive means no such curve, though single readings can be large; an effect the other way counts as inactive or inconclusive.

How did O=C1CCCC2=C1C1(CCCC1)N=C(Nc1nc3cc(-c4ccccc4)ccc3o1)N2 do in these assays?
TbPYK inhibitor: -5.7%

What do the screens show for `Clc1ccc(C2CC(c3ccco3)n3ncnc3N2)cc1Cl` (configuration not stated)?
FBPA Giardia inh: -2.9%; LmPK inh: 5.0%; Cycloheximide cs: -2.4; Shiga toxin inh: -5.7; Sm TGR inh: 11.2µM*; TbPYK inhibitor: -1.8%

Results for O=C(N/N=C/c1ccc(-c2ccccc2Cl)o1)c1ccccc1 ?
FBPA Giardia inh: 1.0%; LmPK inh: -3.7%; Cycloheximide cs: 31.6*; Shiga toxin inh: 68.6*; Sm TGR inh: 8.8%; TbPYK inhibitor: 3.3%

Results for O=C(Nc1cccc(O)c1)c1cccc(NC(=O)c2cccs2)c1 ?
FBPA Giardia inh: 1.5%; LmPK inh: 2.7%; Cycloheximide cs: 15.4; Shiga toxin inh: 56.6; Sm TGR inh: -1.6%; TbPYK inhibitor: 0.0%

How did COc1ccc(Nc2ncnc3onc(C)c23)cc1Cl do in these assays?
Sm TGR inh: 6.0%; TbPYK inhibitor: -3.4%

Results for CSc1ccccc1C(=O)NC1CCSc2ccccc21 (configuration not stated) ?
FBPA Giardia inh: -11.4%; LmPK inh: 1.3%; Cycloheximide cs: 9.2; Shiga toxin inh: 25.1; Sm TGR inh: -3.5%; TbPYK inhibitor: 0.7%

What do the screens show for `Cc1ccc(Cc2nc(-c3ccncc3)no2)cc1`?
FBPA Giardia inh: 7.6%; LmPK inh: 0.8%; Cycloheximide cs: 13.6; Shiga toxin inh: 54.2*; Sm TGR inh: 3.4%; TbPYK inhibitor: 7.8%

Results for CCOC(=O)c1c(C)[nH]c(C(=O)OCc2ccc(C)cc2)c1C ?
TbPYK inhibitor: 9.1%

What do the screens show for `CN(C)c1cccc(-c2nnc(SCCCC#N)o2)c1`?
FBPA Giardia inh: -15.6%; LmPK inh: -2.7%; Cycloheximide cs: 49.3*; Shiga toxin inh: 90.9*; Sm TGR inh: 3.6%; TbPYK inhibitor: 1.5%

How did O=C(NCCc1ccccc1)C(=O)c1c[nH]c2ccccc12 do in these assays?
FBPA Giardia inh: -7.1%; LmPK inh: 3.2%; Cycloheximide cs: 39.8*; Shiga toxin inh: 60.7*; Sm TGR inh: 10.8%; TbPYK inhibitor: -2.0%

How did COc1cc(NC(=O)Cn2ccc3ccccc3c2=O)cc(OC)c1OC do in these assays?
Sm TGR inh: 5.8%; TbPYK inhibitor: -3.1%

Results for Cc1ccc(/C=N/NC(=O)C(O)c2ccccc2)o1 (configuration not stated) ?
FBPA Giardia inh: 3.0%; LmPK inh: -6.1%; Cycloheximide cs: 5.1; Shiga toxin inh: 25.9; Sm TGR inh: -17.9%; TbPYK inhibitor: -4.3%

Results for CCn1c(C)nc2cc(C(=O)N/N=C(\C)c3ccccc3O)ccc21 ?
FBPA Giardia inh: 11.6%; LmPK inh: 9.3%; Cycloheximide cs: 31.2*; Shiga toxin inh: 84.6*; Sm TGR inh: 14.0%; TbPYK inhibitor: -1.6%

How did CCOC(=O)C1(Cc2ccc(OC)cc2)CCN(C(=O)c2sc(C)nc2C)CC1 do in these assays?
FBPA Giardia inh: 3.8%; LmPK inh: -0.5%; Cycloheximide cs: -0.7; Shiga toxin inh: 18.2; Sm TGR inh: -14.1%; TbPYK inhibitor: -3.1%

How did CCCOc1cccc(C2C(C(=O)c3cccs3)=C(O)C(=O)N2CCN2CCOCC2)c1 (configuration not stated) do in these assays?
FBPA Giardia inh: -12.4%; LmPK inh: -1.8%; Cycloheximide cs: -3.8; Shiga toxin inh: -3.9; Sm TGR inh: -26.4%; TbPYK inhibitor: 2.2%

Results for CN(c1ccc(C(=O)Nc2nccs2)cc1)S(=O)(=O)c1ccccc1 ?
FBPA Giardia inh: -3.7%; LmPK inh: 7.8%; Cycloheximide cs: 37.7*; Shiga toxin inh: 56.6*; Sm TGR inh: 4.4%; TbPYK inhibitor: -1.4%

What do the screens show for `CC(=O)N1CC=CC1(CC(C)C)C(=O)NCCN1CCOCC1` (configuration not stated)?
FBPA Giardia inh: 6.7%; LmPK inh: -5.4%; Cycloheximide cs: 34.1*; Shiga toxin inh: 54.8*; Sm TGR inh: 0.1%; TbPYK inhibitor: 5.2%

Assay outcomes as filed in PubChem BioAssay.
